Assay [1] in a line: cAMP Responsive Elements (CRE) small molecule antagonists, cell-based qHTS assay: qHTS cell viability counter screen (AID 2060913). Further: nearly all actives have a fitted effect of over 40% in size. The method, boiled down:
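HEK293T CRE-bla, 2,000 cells/well, 18 h preincubation; cpd in DMSO + NKH477 0.25 uM final, 3 h 37 C/5% CO2; LiveBLAzer 2 h RT, then CellTiter-Glo 30 min RT, luminescence.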
In general terms: qHTS replaces the single test concentration by a dilution series.

Assay [2] in a line: cAMP Responsive Elements (CRE) small molecule agonists, cell-based qHTS assay: qHTS cell viability counter screen (AID 2060914). Further: nearly all actives have a fitted effect of over 50% in size. The method, boiled down: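 In the same wells as the reporter read, viability of CRE-bla HEK 293T cells was quantified by CellTiter-Glo luminescence after a 3 h compound exposure.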

Results filed as inconclusive are left out. Entries that show only a call come without a potency. Activity calls are given as the source filed them. The call rests on the fitted dose curve; in most records, active means well fitted cell-killing curve with a large enough effect in the repeat runs; inconclusive means weak or mixed curves, or effect the other way; inactive means flat fitted curve, though single readings scatter.

With `O=S(=O)(O)c1cc(O)c(O)c(S(=O)(=O)O)c1`, the Potency result in assay [1] and in assay [2] was “inactive” in each case.
With `O=C(O)COc1nn(Cc2ccccc2)c2ccccc12`, the Potency entry in assay [1] and in assay [2] was “inactive” in each case.
Consider `Cc1cc(C(=C2C=CC(=Nc3ccc(S(=O)(=O)O)cc3S(=O)(=O)O)C=C2)c2ccc(Nc3ccc(S(=O)(=O)O)cc3)cc2)ccc1N`, for which the Potency entry in assay [1] and in assay [2] was “inactive” in each case.
With `O=C(Cl)c1ccc(Cl)cc1Cl`, the Potency result in assay [1] and in assay [2] was “inactive” in each case.
For the compound `C=C(C)C(N)=O`, the Potency result in assay [1] and in assay [2] was “inactive” throughout.

The values above are taken from PubChem BioAssay (Tox21).
